Our source for the Potency and activity change, negative = inhibition values is PubChem BioAssay AID893 (National Center for Advancing Translational Sciences (NCATS), 2007).

Hit rate of the full screen: of about 75,000 compounds, about 5,700 (7.6%) were called active. A call without a number means that no potency is given here. Another 7% or so got no clear call; they are omitted. The sample holds actives, similar compounds and a random draw of the others, so the mix is not that of the screen. The call rests on the fitted dose curve; in most records, active means well fitted inhibition curve with a large enough effect; inconclusive means small, poorly fitted or top-dose-only effect; inactive means no such curve, though single readings can be large or run the other way.
Potency means the concentration at half of the fitted maximal effect.

The target of this assay is 3-hydroxyacyl-CoA dehydrogenase type-2 (Homo sapiens) (UniProt Q99714). The assay is described as follows: qHTS Assay for Inhibitors of HSD17B4, hydroxysteroid (17-beta) dehydrogenase 4.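 Further: the protocol describes HADH2 (HSD17B10) and not the HSD17B4 of the title; nearly all actives have a fitted effect of over 70% in size.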 The conditions noted are these: recombinant HSD17B10, NADH fluorescence kinetic; series mostly up to 57.1 µM. In a few lines:
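His-tagged E. coli-expressed HADH2 at 20 nM in 100 mM Tris-HCl pH 9.0 with 0.01 % Tween-20, preincubated 15 min with compound at room temperature. Reaction with 1 mM NAD+ and 90 uM beta-hydroxybutyryl coenzyme A; NADH fluorescence (360/450 nm) read kinetically over 4 min, last minus first point.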
A general note: In qHTS, concentration-response curves come from the screen itself.
On to `Cc1ccc(-c2nn(CC(C)(C)C)c3ncnc(N)c23)cc1`, for which the Potency result is “inactive”.
On to `CC(C)(C)OC(=O)c1c(N)n(CCCN2CCCC2=O)c2nc3ccccc3nc12`, for which the Potency was 25.1 µM (active).
As for `O=C(c1cc(C(F)(F)F)cc(C(F)(F)F)c1)N1CCC2(CCCN(c3ccccn3)C2)CC1`, the Potency result was “inactive”.
Turning to `Nc1nonc1-c1nc2ccccc2n1CCC(=O)O`, the Potency result is “inactive”.
Same read-out and setting: the entry for `O=C(CN1CCN(C(=O)c2ccco2)CC1)Nc1ccc(Cl)c(C(F)(F)F)c1` is “inactive”; for `COc1ccccc1-c1nnc(SCC(=O)Nc2ccccc2)o1` it is “inactive”; for `Cc1ccc2cccc(O)c2[n+]1[O-]` it is “inactive”.
Same read-out and setting: the entry for `CC(=NCC1CCCO1)c1c(O)[nH]c(=O)[nH]c1=O` (stereo unspecified) is “inactive”.
Still for that read-out and setting: in the case of `Cc1cc(C)nc(N2C(=O)CC(Cc3ccccc3)C2=O)n1` (stereo unspecified) it was “inactive”.
Turning to `COc1ccc(-n2c(SCC(=O)OC(C)C)nnc2-c2ccccn2)cc1`, the Potency entry is “inactive”.
Turning to `CCn1cc(C(=O)NCc2ccc3c(c2)OCO3)c2cc(OC)c(OC)cc2c1=O`, the Potency result is “inactive”.
In the case of `CCCCOc1ccc(-c2ncc(C(=O)OCC)c(N)n2)cc1`, the Potency was 31.6 µM (active).
For the compound `COc1cccc(OCCOc2cccc(/C=N/n3cnnc3)c2)c1`, the Potency entry was “inactive”.
As for `O=C1NC(=O)[C@@](Cc2ccccc2)(c2cccnc2)N1`, the activity change, negative = inhibition was -1.35% [at 11.4 µM] (inactive).
For the compound `CCOC(=O)N1CCN(Cc2nc3c(c(=O)n(C)c(=O)n3C)n2Cc2ccccc2)CC1`, the Potency entry is “inactive”.
Take `CCOC(=O)c1cc2occc2n1CC(=O)NC1CCC(C)CC1` (stereo unspecified): the Potency result is “inactive”.
For the compound `CSCC[C@H](NC(=O)NCCc1ccc(F)cc1)C(=O)O`, the Potency result was “inactive”.
The same measure, in the same setting: in the case of `COCCNC(=O)C(c1ccc(C)o1)N(Cc1cccs1)C(=O)c1snc(C(N)=O)c1N` (stereo unspecified) it was 25.1 µM (active); in that of `CN1CCN(c2ncncc2-c2ccc(C(=O)N(C)C)cc2)CC1`, “inactive”.
Regarding `COc1cccc(-c2nc3cc(C)ccc3o2)c1`, the Potency was 25.1 µM (active).
Same read-out and setting: in the case of `Cc1sc2c(c1C)c(=O)n(-c1ccccc1)c1nncn21` it was “inactive”.
As to `N#Cc1cccc(CSc2nnc(CCCO)n2-c2ccccc2)c1`, the Potency entry is “inactive”.
Take `CC1(C)CC(=O)C=C(NCCCN2CCCC2=O)C1`: the Potency result is “inactive”.
Take `COc1cc(C2C(C(=O)Nc3ccc(F)cc3)=C(C)Nc3nc(CCCO)nn32)cc(OC)c1OC` (stereo unspecified): the Potency entry was “inactive”.
Regarding `Cn1c(=O)cc(SCC(=O)N2CCCC2)c2cc(Cl)ccc21`, the Potency result was “inactive”.
Consider `CCOC(=O)CNC(=O)CSc1nnc(-c2cccc(OC)c2)n1CC`, for which the Potency result was “inactive”.
On to `COC(=O)NC(c1ccccc1)[C@]1(C(C)=O)CCCC1=O` (stereo partly specified), for which the activity change, negative = inhibition was 3.19% [at 11.4 µM] (inactive).
`CCCC[C@H]1C(=O)N(c2ccccc2)N(c2ccc(O)cc2)C1=O`: the activity change, negative = inhibition is -15.3% [at 25.6 µM] (inactive).
With `Clc1ccc(C2[C@H]3CN(CC4CCCCC4)[C@H](c4ccccc4)C34CC2(c2cccnc2)C4)cn1` (stereo partly specified), the Potency result is “inactive”.
For the compound `CCNC(=O)N1CCNC(=O)C1CC(=O)Nc1ccc(C(=O)OCC)cc1` (stereo unspecified), the Potency result was “inactive”.
In the case of `Cc1ccc(C(=O)COc2cccc(NC(=O)c3ccco3)c2)cc1`, the Potency result is “inactive”.
Take `Cc1cc2nc3c(=O)[nH]c(=O)nc-3n(C[C@H](O)[C@H](O)[C@H](O)CO)c2cc1C`: the Potency was 15.8 µM (active).
For `CC(=O)Oc1ccccc1C(=O)Nc1ncc([N+](=O)[O-])s1`, the Potency entry is “inactive”.
Same read-out and setting: in the case of `C=CCSc1nc2ccccc2[nH]1` it was “inactive”; in that of `Cc1noc(C)c1-c1nc(Nc2ccccc2)c2ccccc2n1`, 20 µM (active); in that of `CC(C)=CCC/C(C)=C/CC/C(C)=C/CC/C(C)=C/CO`, “inactive”.
The same measure, in the same setting: in the case of `Cc1ccc(C(=O)N2CCCCCC2)cc1Br` it was “inactive”; in that of `CC1C(c2ccccc2)=[N+]([O-])C2(CCCC2)N1O` (stereo unspecified), “inactive”.
Take `CC(=O)Nc1ccc(S(=O)(=O)N2CCCC2C(=O)O)cc1` (stereo unspecified): the Potency entry is “inactive”.
For the compound `C=CCc1cccc2cc(C(=O)OCC)c(=O)oc12`, the Potency is 31.6 µM (active).
Take `O=c1oc2cc(O)ccc2cc1-c1ccc(F)cc1`: the Potency result is “inactive”.
For the compound `CS(=O)(=O)N1CCC[C@@]2(CCN(c3ccncc3)C2)C1`, the Potency result was “inactive”.
For the compound `C/C(CCN1CCc2nc(-c3ccccc3)c(-c3ccccc3)cc2C1)=N\O[C@@H](C)c1cn([C@@H]2COC[C@@H]2O)nn1`, the activity change, negative = inhibition was 2.35% [at 11.4 µM] (inactive).
For the compound `CCN1C(=O)CS/C1=N\c1nccs1`, the Potency result is “inactive”.
On the same count and under the same terms, the figure for `Cc1ccc2c(c1)c1ncn(CCC3=CCCCC3)c(=O)c1n2C` is 31.6 µM (active).
`Cc1cc(C(=O)COC(=O)CCCN2C(=O)c3ccccc3C2=O)c(C)n1C`: the Potency entry is “inactive”.
With `CCC/C(O)=C1\C(=O)CC(C)(C)CC1=Nc1ccccc1OC`, the Potency result is “inactive”.
Same read-out and setting: in the case of `COc1ccc(Oc2ncc3nc(C)c(=O)n(-c4ccccc4)c3n2)cc1` it was “inactive”; in that of `CCOC(=O)CSC1=C(C#N)C(c2sccc2C)CC(=O)N1` (stereo unspecified), “inactive”; in that of `CCC(=O)c1ccc(OCC(O)CN2C(=O)NC(C)(C)C2=O)cc1` (stereo unspecified), “inactive”.
Turning to `Cc1ccc2c(CSc3nncs3)cc(=O)oc2c1`, the Potency is 12.6 µM (active).
On the same count and under the same terms, in the case of `OC(COc1cccc(OCC(O)CN2CCCC2)c1)CN1CCCC1` (stereo unspecified) it was “inactive”; in that of `Cc1ccc(-c2nc(CS(=O)CC(=O)NC3CCCC3)c(C)o2)cc1` (stereo unspecified), “inactive”.
Regarding `c1cncc(CNc2ccnc(-c3ccc4c(c3)OCO4)n2)c1`, the Potency is 20 µM (active).
Take `CCN1CCN(Cc2nc3c(c(=O)n(C)c(=O)n3C)n2CC(=O)c2ccccc2)CC1`: the Potency is 25.1 µM (active).
With `COc1cccc(N(C(=O)c2ccn[nH]2)C2(C(=O)Nc3c(C)cccc3C)CCCCC2)c1`, the Potency entry was “inactive”.
`C[C@H]1CC[C@H](C(=O)O)N[C@@H]1c1ccc(C#Cc2ccccc2)cc1`: the activity change, negative = inhibition was -1.28% [at 11.4 µM] (inactive).
On to `COC(=O)CCNc1ccc2c(c1)OCCO2`, for which the Potency entry is “inactive”.
For `O=C1OC(C(O)CO)C(O)=C1O` (stereo unspecified), the Potency entry is “inactive”.
In the case of `CCOC(=O)CSc1nnc(CNC(=O)c2ccco2)n1-c1ccc(F)cc1`, the Potency entry is “inactive”.
For the compound `O=C(c1c(Cl)nc2sccn12)N1CCCc2ccccc21`, the Potency result was “inactive”.
Turning to `CC1=C2C(=O)OC(c3ccoc3)C2(C)CCC1` (stereo unspecified), the Potency entry is “inactive”.
Consider `CCc1nc2ccccc2n(CCOCCOCCn2c(=O)c(CC)nc3ccccc32)c1=O`, for which the Potency entry is “inactive”.
For `CCc1ccc2oc(-c3ccc(N)cc3)nc2c1`, the Potency was 25.1 µM (active).
The same measure, in the same setting: in the case of `O=C(Nc1ccccc1N1CCCCC1)c1cccc(F)c1` it was “inactive”; in that of `O=C(CSc1nnc(-c2ccccn2)n1-c1ccccc1)Nc1ccc2c(c1)OCO2`, “inactive”.
`COc1ccc(OC)c(C(=O)c2coc3ccc(O)c(CN4CCOCC4)c23)c1`: the Potency entry was “inactive”.
For the compound `CCOc1ccc(S(=O)(=O)n2ccnc2)c2ccccc12`, the Potency entry was “inactive”.
Same read-out and setting: in the case of `COCCCNC(=O)c1ccc2c(c1)ncn2-c1ccccc1OC` it was “inactive”; in that of `CCCCNC(=O)c1c[nH]c2ccc(S(=O)(=O)Nc3ccc(OCC)cc3)cc2c1=O`, “inactive”.
Regarding `COc1ncc2nc(-c3ccc(Cl)cc3)c(=O)n(C)c2n1`, the Potency was 31.6 µM (active).
As for `COc1ccc(-c2nc(CS(=O)CC(=O)NCc3cccnc3)c(C)o2)cc1OC` (stereo unspecified), the Potency is 25.1 µM (active).
In the case of `CCCc1[nH]nc2c1C(c1ccc(Br)s1)C(C#N)=C(N)O2` (stereo unspecified), the Potency is 20 µM (active).
The same measure, in the same setting: the entry for `Cc1ccc(C)c(S(=O)(=O)n2cnc3ccccc32)c1` is “inactive”; for `O=C(C1CCN(CC2CCCCC2)CC1)N1CCCC1` it is “inactive”; for `CC(C)(C)n1nnnc1C(c1cccs1)N(Cc1cccnc1)CC1CCCO1` (stereo unspecified) it is “inactive”.
In the case of `CCOc1ccc2nc(NCCNS(=O)(=O)c3ccccc3)c(C#N)cc2c1`, the Potency is 25.1 µM (active).
Turning to `O=C(Cl)c1ccc([N+](=O)[O-])cc1`, the Potency entry was “inactive”.
Regarding `CN1CCCc2cc(C#N)c(=O)[nH]c21`, the Potency is 15.8 µM (active).
For the compound `CCCOC(=O)Nc1sc2c(c1C(=O)OCC)CCC2`, the Potency entry is “inactive”.
`CN(C)/C=N/c1cc(=O)n(C)c(=O)n1CC1CC1`: the Potency entry was “inactive”.
Same read-out and setting: in the case of `CCCc1nc2c3cnn(-c4cccc(Cl)c4)c3ncn2n1` it was “inactive”; in that of `CCOc1ccc(N2C(=O)CC(N(O)c3ccccc3)C2=O)cc1` (stereo unspecified), “inactive”.
`CCC(=O)N(Cc1cc2cc(OC)ccc2[nH]c1=O)c1ccccc1C`: the Potency is 25.1 µM (active).
`CCS(=O)(=O)N(C)[C@@H]1c2cc(C#N)ccc2OC(C)(C)[C@H]1O`: the Potency result was “inactive”.
The same measure, in the same setting: in the case of `Cc1cc(C)cc(N(CC(=O)Nc2c(C)n(C)n(-c3ccccc3)c2=O)S(C)(=O)=O)c1` it was “inactive”; in that of `CCC(CCC(C)C1CCC2C3CC=C4CC(O)CC[C@@]4(C)C3CC[C@@]12C)C(C)C` (stereo partly specified), “inactive”; in that of `CC1CCCC(NC(=O)CSc2nccn2C)C1C` (stereo unspecified), “inactive”.
As to `Cc1ccc(NC(=O)CCNS(=O)(=O)c2ccc3c(c2)oc(=O)n3C)cc1C`, the Potency result is “inactive”.
With `c1ccc(-c2oc3ncnc(N4CCOCC4)c3c2-c2ccccc2)cc1`, the Potency is 10 µM (active).
Regarding `CCCC(C(=O)N1CCOCC1)N1C(=O)C2C3C=CC(C3)C2C1=O` (stereo unspecified), the Potency result was “inactive”.
As for `CC(c1cccnc1)N(CCN(C)C)C(=O)Nc1ccc(Cl)c(Cl)c1` (stereo unspecified), the Potency result was “inactive”.
In the case of `CC(C)CCNC(=O)CCNS(=O)(=O)c1ccc(Cl)cc1`, the Potency entry was “inactive”.
In the case of `Cc1nc2cnc(N3CCNCC3)nc2n(Cc2ccc(F)cc2)c1=O`, the Potency was 25.1 µM (active).
For `CCS(=O)(=O)N1CCN(C(=O)c2cccs2)CC1`, the Potency entry was “inactive”.
Turning to `Cc1cc(C(F)(F)F)nn1CC(=O)N1CCCC1`, the Potency result was “inactive”.
Take `CC(N)=NCc1cccc(CN)c1`: the Potency result was “inactive”.
`COC(=O)c1ccc2c(c1)S(=O)(=O)NC(=NCCCN1CCOCC1)S2`: the Potency entry was “inactive”.
`O=C(c1cc(-c2cccc(O)c2)on1)N1CCc2ccccc2C1`: the Potency result was “inactive”.
On to `CC(C)C1N=C2c3ccccc3N=C(SCC(=O)c3ccc(O)c(O)c3)N2C1=O` (stereo unspecified), for which the Potency result is “inactive”.
`CN(C)CCCCNC(=O)c1ccc(Cc2nc3ccccc3[nH]2)cc1`: the Potency result is “inactive”.
In the case of `COc1ccc(N2C(=O)C3CCCN3C2c2cc(OC)c(OC)cc2OC)cc1` (stereo unspecified), the Potency result is “inactive”.
On the same count and under the same terms, the figure for `Cc1csc(-c2nc3ccccc3n2C)n1` is 31.6 µM (active); for `CCCC[C@@H]1C[C@H]1C(NC(=O)c1ccc(-c2ccccc2)cc1)c1ccc(-c2ccccc2)cc1` (stereo partly specified) it is “inactive”.
Regarding `Cc1cc(NC(=O)c2cc(-c3cccs3)on2)nn1Cc1ccc(Cl)cc1`, the Potency result was “inactive”.
Consider `COc1ccc2c(CC(=O)Nc3nnc(C4CC4)s3)coc2c1`, for which the Potency was 25.1 µM (active).
